In ChEMBL document CHEMBL1201862, “PubChem BioAssay data set” (2004):
The campaign covered roughly 56,000 sequences. About 4,300 (7.7%) were called active. No stated cut-off is given here; in the data, active = GI50 up to about 1.1 µM and inactive = higher. A selection follows. Measured potencies and affinities stand elsewhere.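 Tested at 5 concentrations; 48 h exposure; 96-well plates; endpoints linearly interpolated, else capped at highest concentration. The concentration for 50% growth inhibition is given as GI50.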

system: OVCAR-3; experiment: NCI tumour cell line growth inhibition, 48 h

Substance	GI50 [µM]
[Bis(aminomethyl)dimethylsilane]dichloroplatinum (II), CHEMBL2146201	30.5
[Bis(aminomethyl)pentamethylenesilane]dichloropaltinum(II), CHEMBL2146202	6.5
[Bis(aminomethyl)dimethylsilane]tetrachloroplatinum(IV), CHEMBL2146190	7.29
cis-Bis[[(trimethylsilyl)methyl]amino]tetrachloroplatinum(IV), CHEMBL2146191	2.99
[Bis(aminomethyl)pentamethylenesilane]tetrachloropaltinum(IV), CHEMBL2146204	4.56
[Bis(aminomethyl)tetramethylenesilane]dichloropaltinum(II), CHEMBL2146205	32.5
[Bis(aminomethyl)tetramethylenesilane]tetrachloropaltinum(IV), CHEMBL2146189	13.1
CISPLATIN, CHEMBL11359	2.67
[Bis(aminomethyl)diethylsilane]tetrachloroplatinum(IV), CHEMBL2146203	6.11
[Bis(aminomethyl)ethylmethylsilane]tetrachloroplatinum(IV), CHEMBL2146192	4.43
mu-(1,7-nanodiamine-N,N')bis-(cis-aminedichloroplatimum (II)), CHEMBL2146215	29
